From PubChem BioAssay (NCI)
Values joined by “and” are separate entries in the source; they are usually repeats but may differ in a detail not shown here. Equal entries are not always repeated. This is part of a sample that, as a whole, favours compounds with a hit. Of some 83,000 tested, about 20% had one in any assay.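 The endpoint reported here, percent growth, reads 100 for growth as untreated, 0 for no net growth and -100 for all cells dead.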 Some compounds were tested as several samples or in several runs, with calls that do not always agree. Active and inactive are the calls of the source. The calls were made as follows: active = growth percent below 10; inactive = the rest.

What was measured:
Assay in all cases: NCI-60 one-dose screen, 48 h (100 = growth as untreated, 0 = no growth, -100 = all killed)
Details in all cases: 10 µM unless noted
[1] = test system: T-47D breast
[2] = test system: BT-549 breast
[3] = test system: MDA-MB-435 melanoma
[4] = test system: SW-620 colon
[5] = test system: MCF7 breast
[6] = test system: HCT-116 colon
[7] = test system: HCC-2998 colon
[8] = test system: KM12 colon

Row | SMILES | growth [1] | growth [2] | growth [3] | growth [4] | growth [5] | growth [6] | growth [7] | growth [8]
1 | CCCCOc1cc(C(=O)NCCN(CC)CC)c2ccccc2n1 | 82.9% (inactive) and 92.4% (inactive) | 93.4% (inactive) and 98.5% (inactive) | 88.9% (inactive) and 98.1% (inactive) | 105% (inactive) and 97.7% (inactive) | 93.3% (inactive) and 95% (inactive) | 91% (inactive) and 105% (inactive) | 96% (inactive) and 92.2% (inactive) | 101% (inactive) and 110% (inactive)
2 | O=[N+]([O-])c1ccc2nc3c4ccccc4c4ccccc4c3nc2c1 | 67.9% (inactive) | 86.9% (inactive) | 95% (inactive) | 63.4% (inactive) | 65% (inactive) | 33.6% (inactive) | 89.8% (inactive) | 89.3% (inactive)
3 | CN(C)CCCNC1=C(Cl)C(=O)c2ccccc2C1=O | 65.3% (inactive) and 32% (inactive) | 96.8% (inactive) and 93% (inactive) | -88.6% (active) and -88.2% (active) | -63% (active) and -57.8% (active) | 45.4% (inactive) and 5.05% (active) | 47.2% (inactive) and 4.88% (active) | -0.125% (active) and -63.6% (active) | 83.3% (inactive) and 40.7% (inactive)
4 | OCCN1CCN(CCCN2c3ccccc3Sc3ccc(Cl)cc32)CC1 | 66% (inactive) and 84.1% (inactive) | 59.1% (inactive) and 74.7% (inactive) | -11.6% (active) and 26.5% (inactive) | 80.6% (inactive) and 83.8% (inactive) | 77.2% (inactive) | 35.1% (inactive) and 66.7% (inactive) | 15.2% (inactive) and 70.6% (inactive) | 71.4% (inactive) and 80.5% (inactive)
5 | CCOC(=O)c1sc(N)nc1-c1ccccc1 | 94.4% (inactive) | 99.9% (inactive) | 103% (inactive) | 109% (inactive) | 100% (inactive) | 96.7% (inactive) | 102% (inactive) | 106% (inactive)
6 | OC1CCC(Oc2cccc3cnc(Nc4ccc5nc[nH]c5c4)nc23)CC1 (centres undefined) | -7.14% (active) and 43.9% (inactive) | -19.5% (active) and 18.4% (inactive) | 12.3% (inactive) and 58.4% (inactive) | 5.88% (active) and 32.4% (inactive) | 5.53% (active) and 17.9% (inactive) | -6.99% (active) and 2.03% (active) | 8.35% (active) and 61.4% (inactive) | 1.29% (active) and 15.7% (inactive)
7 | O=C(CN1CCN(c2cc3c(cc2F)c(=O)c(C(=O)O)cn3C2CC2)CC1)Nc1ccc(Cl)cc1 | 59.1% (inactive) and 92.4% (inactive) | 55.8% (inactive) | 88.4% (inactive) and 92.1% (inactive) | 101% (inactive) and 110% (inactive) | 94.3% (inactive) and 96.4% (inactive) | 73.1% (inactive) and 99.7% (inactive) | 85.8% (inactive) and 103% (inactive) | 82.9% (inactive) and 93.9% (inactive)
8 | Cc1cc(O)c2c(c1)C(=O)c1cc(O)cc(O)c1C2=O | 65% (inactive) and 73.4% (inactive) | 84.5% (inactive) and 88.1% (inactive) | 76.8% (inactive) and 83.6% (inactive) | 100% (inactive) and 97.3% (inactive) | 98.4% (inactive) and 95.1% (inactive) | 92.9% (inactive) and 97.5% (inactive) | 95% (inactive) and 108% (inactive) | 98.1% (inactive) and 91.9% (inactive)
9 | COc1cc(/C=N/Nc2nc3c([nH]2)c(=O)n(C)c(=O)n3C)ccc1O | 93% (inactive) and 102% (inactive) | 103% (inactive) and 112% (inactive) | 104% (inactive) and 116% (inactive) | 105% (inactive) and 110% (inactive) | 97% (inactive) and 95.2% (inactive) | 100% (inactive) and 108% (inactive) | 102% (inactive) and 124% (inactive) | 67.6% (inactive) and 79.4% (inactive)
10 | Cc1ccc(-c2noc(C)n2)cc1 | 104% (inactive) | 98.6% (inactive) | 99% (inactive) | 108% (inactive) | 95.6% (inactive) | 101% (inactive) | 103% (inactive) | 116% (inactive)
11 | Cc1cc(O)c(C(C)C)cc1S(=O)(=O)O (tested in a mixture with another compound) | 89.2% (inactive) and 58.9% (inactive) and 96.5% (inactive) | 96.8% (inactive) and -9.88% (active) and 113% (inactive) | 104% (inactive) and -12.6% (active) and 112% (inactive) | 109% (inactive) and 23.2% (inactive) and 102% (inactive) | 89.5% (inactive) and 4.62% (active) and 81.2% (inactive) | 85.9% (inactive) and 6.36% (active) and 104% (inactive) | 91.7% (inactive) and -59% (active) and 112% (inactive) | 116% (inactive) and 13.2% (inactive) and 113% (inactive)
12 | CCN(CC)CCCC(CNc1ccnc2cc(Cl)ccc12)c1ccc(Cl)cc1 (centres undefined) | -41.1% (active) and 114% (inactive) | 10.4% (inactive) and -11.4% (active) | -93.3% (active) and -61.5% (active) | 6.45% (active) and -100% (active) | -31.8% (active) and 70.3% (inactive) | -15.1% (active) and -20.3% (active) | -76.8% (active) and -93.6% (active) | 1.49% (active) and 33.3% (inactive)
13 | Cc1ccc(S(=O)(=O)NCN2C(=O)c3ccccc3C2=O)cc1 | 110% (inactive) | 101% (inactive) | 111% (inactive) | 108% (inactive) | 95.2% (inactive) | 98.5% (inactive) | 99.4% (inactive) | 110% (inactive)
14 | CCN(CC)CCC(CNc1ccnc2cc(Cl)ccc12)c1ccc(OC)cc1 (centres undefined) | 57.9% (inactive) and 77.2% (inactive) | 72.2% (inactive) and 66.1% (inactive) | 8.96% (active) and -30.1% (active) | 77.2% (inactive) and 61.2% (inactive) | 80.6% (inactive) and 72.3% (inactive) | 46.5% (inactive) and 39.4% (inactive) | 70.9% (inactive) and 52.7% (inactive) | 77.9% (inactive) and 75.8% (inactive)
15 | CCN(CC)CCCC(C)Nc1cnc(C(=O)Nc2cc(F)cc3cccnc23)cn1 (centres undefined) | 14.3% (inactive) and -49.5% (active) | 77.4% (inactive) and -40.1% (active) | 25.5% (inactive) and 3.24% (active) | 24.3% (inactive) and -78.8% (active) | 2.31% (active) and -37.5% (active) | 9.52% (active) and -66.7% (active) | 66.7% (inactive) and 14.1% (inactive) | 75.3% (inactive) and -92.3% (active)
16 | Cc1nn(-c2ccc(Cl)cc2)c2ncnc(N/N=C/c3ccccc3O)c12 | 13.3% (inactive) and 23.8% (inactive) | 36% (inactive) and 36.4% (inactive) | 27.3% (inactive) and 23.7% (inactive) | 35.1% (inactive) and 31.5% (inactive) | 8.28% (active) and 12.1% (inactive) | 26.7% (inactive) and 21.6% (inactive) | 31% (inactive) and 39.7% (inactive) | 28.4% (inactive) and 22.2% (inactive)
17 | CCOC(=O)Nc1nc2ccccc2[nH]1 | 110% (inactive) and 42.1% (inactive) | 105% (inactive) and 11.7% (inactive) | 96.1% (inactive) and -30% (active) | 108% (inactive) and 12% (inactive) | 113% (inactive) and 17.8% (inactive) | 106% (inactive) and 23% (inactive) | 108% (inactive) and -9.87% (active) | 106% (inactive) and 26.2% (inactive)
18 | Cc1ncsc1CCO | 93.5% (inactive) and 94.4% (inactive) | 101% (inactive) and 100% (inactive) | 106% (inactive) and 104% (inactive) | 108% (inactive) and 101% (inactive) | 109% (inactive) and 96% (inactive) | 112% (inactive) and 102% (inactive) | 101% (inactive) and 109% (inactive) | 110% (inactive) and 98.1% (inactive)
